The supplement of paper PMC6555819

Legend:
Assay in all cases: PBM binding z-score (relative to random genomic background probes); higher = stronger binding; sequences stand for … in GC…GCGATTGACAGCGTAGAATGAAGG
[1] = system: RARb homodimer (NR concentration 270 nM)
Outline: (§1)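 Regression normalization was applied to scanned fluorescence from custom Agilent 4×180K protein-binding microarrays. Before scanning, arrays were incubated 1 h with ligand-free nuclear receptor dimers, and binding was detected with antibodies against each partner (one per run). Binding z-scores use the random background probes as reference.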

[2] = system: RARg:RXRa (NR concentration 270 nM, RXRa partner concentration 90 nM)
Outline: as §1

[3] = system: RARg homodimer (NR concentration 270 nM)
Outline: as §1

[4] = system: RXRa DBDmut IVT, anti-RXR (DBD mutation: RXRa K156A/R161A, NR concentration 90 nM)
Outline: as §1

[5] = system: RXRa homodimer (NR concentration 180 nM)
Outline: as §1

[6] = system: THRa:RXRa (NR concentration 90 nM, RXRa partner concentration 90 nM)
Outline: as §1

[7] = system: THRa homodimer (NR concentration 90 nM)
Outline: as §1

[8] = system: VDR homodimer (NR concentration 270 nM)
Outline: as §1

## CCTACTGGGCCCAGGTCATTGATCAGTCAAAGCA
[1]
  PBM binding z-score: 2.14
[2]
  PBM binding z-score: 2.06
[3]
  PBM binding z-score: 1.28
[4]
  PBM binding z-score: -0.46
[5]
  PBM binding z-score: 1.47
[6]
  PBM binding z-score: 2.93
[7]
  PBM binding z-score: 2.15
[8]
  PBM binding z-score: 1.25

## ATACCAAGGTGATCGGGAGGTCGTTGATACTAAC
[1]
  PBM binding z-score: 1.96
[2]
  PBM binding z-score: 2.79
[3]
  PBM binding z-score: 0.879
[4]
  PBM binding z-score: 0.167
[5]
  PBM binding z-score: 1.44
[6]
  PBM binding z-score: 2.58
[7]
  PBM binding z-score: 1.27
[8]
  PBM binding z-score: 1.99

## CCTTACGGTTCACTCCAGGTTATAGCATCGGAGT
[1]
  PBM binding z-score: 1.62
[2]
  PBM binding z-score: 1.48
[3]
  PBM binding z-score: 0.86
[4]
  PBM binding z-score: 3.44
[5]
  PBM binding z-score: 1.89
[6]
  PBM binding z-score: 4.66
[7]
  PBM binding z-score: 1.33
[8]
  PBM binding z-score: 3.65

## TCATATAGGTAAACACGTGAAAGTCCGTAAGTTA
[1]
  PBM binding z-score: 0.112
[2]
  PBM binding z-score: 0.245
[3]
  PBM binding z-score: 0.371
[4]
  PBM binding z-score: 1.31
[5]
  PBM binding z-score: 0.661
[6]
  PBM binding z-score: 0.0438
[7]
  PBM binding z-score: 0.238
[8]
  PBM binding z-score: 0.164

## ATCGAAAGGTCGAAGGTGAGTAGACCCACCCGAA
[1]
  PBM binding z-score: 2.17
[2]
  PBM binding z-score: 4.35
[3]
  PBM binding z-score: 4.04
[4]
  PBM binding z-score: 1
[5]
  PBM binding z-score: 5.53
[6]
  PBM binding z-score: 1.87
[7]
  PBM binding z-score: -0.399
[8]
  PBM binding z-score: -0.0656

## CGGCCAAGGTCAGAGAGGTCAGTGAATGCCGAGT
[1]
  PBM binding z-score: 5.45
[2]
  PBM binding z-score: 6.22
[3]
  PBM binding z-score: 7.62
[4]
  PBM binding z-score: 3.44
[5]
  PBM binding z-score: 6.21
[6]
  PBM binding z-score: 4.17
[7]
  PBM binding z-score: 2.42
[8]
  PBM binding z-score: 5.9

## ACTAGCAGGCCATGTTTGGGTCACTCAAACAAAG
[1]
  PBM binding z-score: 1.98
[2]
  PBM binding z-score: 2.04
[3]
  PBM binding z-score: 1.42
[4]
  PBM binding z-score: -0.345
[5]
  PBM binding z-score: 0.614
[6]
  PBM binding z-score: 2.24
[7]
  PBM binding z-score: 1.21
[8]
  PBM binding z-score: -0.169
